Assay outcomes: PubChem, National Center for Advancing Translational Sciences (NCATS)
A selection: hits, their analogues and other compounds. The true share with any hit is near 3.8%.
GALK inh: GALK (human) enzyme inhibition | P51570 | recombinant GALK, Kinase-Glo ATP luminescence, 1 h | 44,000 tested, under 10 active | Potency, µM (titrated, usually from 57.5 µM), hits mostly inhibitors | AID 1347072
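5 nM GALK with 35 µM ATP and 100 µM galactose in HEPES pH 8.0, MgCl2, NaCl, DTT, BSA; 1 h RT reaction, remaining ATP detected by Kinase-Glo Plus luminescence after 10 min; qHTS concentration series.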
TSG101-PTAP inh: blocks PTAP binding to human TSG101, validation. 44,000 tested, under 10 active. AID 1347069. Fluorescence polarization, FITC-PTAP peptide/Tsg101, 20 min. Potency, µM (series often up to 115 µM), hits mostly inhibitors
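Read-out is FITC fluorescence polarization. Compounds were added to Tsg101 binding domain (10 uM final), then FITC-PTAP peptide (50 nM final), 20 min at r.t. Total S+P intensity flags fluorescent compounds.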
NTMT1 inh: blocks human N-terminal methyltransferase 1 activity | Potency, µM (highest dose often 114 µM), most hits filed as inhibitors | NTMT1 MTase-Glo SAH luminescence, purified enzyme | 59,000 compounds, 2.5% hits | AID 1645870; also: nearly all actives have a fitted effect of over 65% in size
Target sequence (Q9BV86 whole entry, looked up): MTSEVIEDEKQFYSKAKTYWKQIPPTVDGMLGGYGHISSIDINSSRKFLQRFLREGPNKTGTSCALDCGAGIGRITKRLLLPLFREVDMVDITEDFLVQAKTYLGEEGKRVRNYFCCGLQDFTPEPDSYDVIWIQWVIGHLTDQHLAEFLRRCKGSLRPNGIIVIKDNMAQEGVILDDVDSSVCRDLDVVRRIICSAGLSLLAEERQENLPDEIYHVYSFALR
B2AR arrestin ag: ADRB2 beta-arrestin recruitment; P07550; HTLA Tango cells, beta-arrestin recruitment, luciferase luminescence, 18 h; Potency, µM (doses to about 46.1 µM), actives largely listed as activators; 44,000 tested, under 10 active; AID 1347077
Target sequence (P07550 whole entry, looked up): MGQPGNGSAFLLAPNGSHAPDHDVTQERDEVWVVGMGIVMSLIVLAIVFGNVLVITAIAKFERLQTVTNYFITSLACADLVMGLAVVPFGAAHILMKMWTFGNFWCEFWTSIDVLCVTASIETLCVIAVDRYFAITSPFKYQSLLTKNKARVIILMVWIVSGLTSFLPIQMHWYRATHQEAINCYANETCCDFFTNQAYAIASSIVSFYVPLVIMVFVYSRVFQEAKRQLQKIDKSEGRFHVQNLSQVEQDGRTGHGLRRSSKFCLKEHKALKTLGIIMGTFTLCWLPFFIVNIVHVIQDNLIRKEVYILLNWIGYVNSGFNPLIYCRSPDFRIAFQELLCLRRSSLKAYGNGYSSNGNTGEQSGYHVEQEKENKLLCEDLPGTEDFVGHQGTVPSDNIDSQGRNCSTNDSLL
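Ligand-induced beta-arrestin recruitment to recombinant beta2-AR is measured via a tTA-driven luciferase reporter in Tango cells after 18 hr compound exposure at 37 degrees C. Concentrations span up to 46 microM.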
GPR32 ag: activates human resolvin D1 receptor GPR32; O75388; CHO-K1 GPR32 beta-arrestin PathHunter luminescence, 90 min; zero percent set by DMSO-only wells; activation, % at 76.9 µM; 48,000 compounds, 2.5% hits; AID 1346428;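 active = activation of at least 60% and not above a set upper limit, about 1 call in 100 departs from these limits; inconclusive = activation of 40% to 60%, or above that upper limit; inactive = activation under 40%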
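Agonism was scored as beta-arrestin recruitment to ProLink-fused GPR32 in stably transfected CHO-K1 cells, giving a chemiluminescent beta-Gal signal; compounds were incubated 90 min at 37 °C.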
SKOV3 invasion: blocks SKOV3ip1 adhesion and invasion in omental model; 46,000 compounds, 0.1% hits; SKOV3ip1-GFP adhesion/invasion on 3D omental model, fluorescence; Potency, µM (doses to about 45.8 µM), hits mostly inhibitors; also: nearly all actives have a fitted effect of over 65% in size
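Primary human omental fibroblast/mesothelial 3D culture pre-formed 48 h. SKOV3ip1-GFP cells added with compounds (0.36-46 umol/L), incubated 2 h RT/16 h 37 C, fixed; GFP cells quantified at 488/509 nm.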
Large screens that a line does not name were inactive; ! = not confirmed by another sample. Unless noted, calls follow the shape of the dose curve; as a rule, active = well fitted curve in the direction sought with a large enough effect; inconclusive = small, poorly fitted or top-dose-only effect, or another doubt; inactive = no such curve, though single readings can be large; an effect the other way counts as inactive or inconclusive.

COc1ccc(CNC(=O)c2cc3cc(S(=O)(=O)N4CCCCC4)ccc3n2C)c(OC)c1	none
Oc1ccc(C(O)CNCCCCCCNCC(O)c2ccc(O)c(O)c2)cc1O (stereo unspecified)	NTMT1 inh 35.5µM (no result: GALK inh, TSG101-PTAP inh, B2AR arrestin ag, SKOV3 invasion)
COc1ccc(CCNC(=O)CCc2c(C)c3cc4c(C)c(C)oc4cc3oc2=O)cc1OC	NTMT1 inh inconclusive
Cc1c(C)n(Cc2ccc(-c3ccccc3C(=O)O)cc2)c2ccc(C(=O)N[C@@H](C)c3ccc([N+](=O)[O-])cc3)cc12	NTMT1 inh 31.6µM! (no result: GALK inh, TSG101-PTAP inh, B2AR arrestin ag, GPR32 ag)
CC(=O)c1ccc(N2CCN(C(=O)Nc3ccc(C(C)C)cc3)CC2)cc1	none
COc1ccccc1-c1cc(C(F)(F)F)nc(S(=O)(=O)CCCC(=O)Nc2cc(OC)c(OC)c(OC)c2)n1	GPR32 ag 80.5
O=C(Nc1nonc1-c1ccc(Br)cc1)c1ccco1	GPR32 ag 71.1
CC(C)CCOc1ccc(C2N=C(N)Nc3nc4ccccc4n32)cc1 (stereo unspecified)	GPR32 ag inconclusive, SKOV3 invasion 13µM
COc1cc(OC)cc(C(=O)Nc2ccc3c(c2)OCCO3)c1	NTMT1 inh 31.6µM
COc1ccc2c(C)c(CCC(=O)NCCc3ccc(Cl)cc3)c(=O)oc2c1	GPR32 ag 107.5 (no result: NTMT1 inh)
Cc1cc(C)c(NC(=O)Cn2c(=O)n(CCC(=O)NCc3ccc4c(c3)OCO4)c(=O)c3ccccc32)c(C)c1	none
O=C1CCSc2ccc(S(=O)(=O)Nc3cccc(C(F)(F)F)c3)cc2N1	GPR32 ag 109.1
COc1ccc2c(c1)CCc1c(C(=O)Nc3c(C)nn(Cc4ccc(Cl)cc4)c3C)noc1-2	none
NC[C@@H](O)c1ccc(O)c(O)c1	none (no result: GALK inh, TSG101-PTAP inh, B2AR arrestin ag, GPR32 ag, SKOV3 invasion)
COc1ccc2c(C)c(CCC(=O)NCCc3ccc(OC)c(OC)c3)c(=O)oc2c1	GPR32 ag 68.2 (no result: NTMT1 inh)
CC(C)N(CCC(=O)c1ccc2ccccc2c1)Cc1ccccc1	NTMT1 inh 50µM (no result: GALK inh, TSG101-PTAP inh, B2AR arrestin ag, SKOV3 invasion)
CCCOc1ccc(C(=O)N(Cc2ccccc2Cl)C2CCS(=O)(=O)C2)cc1 (stereo unspecified)	none
COc1cc2[nH]c(=O)n(CCCCCC(=O)N3CCN(c4cccc(C(F)(F)F)c4)CC3)c(=O)c2cc1OC	GPR32 ag 63.1
Cc1noc(C)c1S(=O)(=O)N1CCC(C(=O)N2CCN(c3cccc(C(F)(F)F)c3)CC2)CC1	none
CC(=O)c1ccc(Nc2cc(C)nc3nc(Cc4ccccc4)nn23)cc1	none
Cc1c(C(=O)OC2CCCCCC2)[nH]c2c1C(=O)CC(c1ccccc1)C2 (stereo unspecified)	GPR32 ag 78.6
Cc1ccccc1NS(=O)(=O)c1ccc2c(c1)NC(=O)CCS2	none
O=C(O)c1ccc(-c2nn3c(=O)cc(N4CCNCC4)nc3s2)cc1	none (no result: GALK inh, TSG101-PTAP inh, B2AR arrestin ag, GPR32 ag, SKOV3 invasion)
COc1ccc(CNC(=O)CCc2nc(-c3ccc(OC)cc3)no2)cc1	none
Cc1nn(Cc2ccc(Cl)cc2)c(C)c1NC(=O)c1noc2c1CCc1ccccc1-2	GPR32 ag 107 (no result: NTMT1 inh)
Clc1ccccc1-c1ccc2ncnc(NCc3cccs3)c2c1	none (no result: GALK inh, TSG101-PTAP inh, B2AR arrestin ag, GPR32 ag, SKOV3 invasion)
CCCCCn1c(=O)[nH]c2cc(C(=O)N3CCN(c4cccc(C(F)(F)F)c4)CC3)ccc2c1=O	GPR32 ag 60.8
O=C(CCS(=O)(=O)c1nc(-c2cccs2)cc(C(F)(F)F)n1)Nc1cc(Br)ccc1O	SKOV3 invasion inconclusive
Cc1c(C)n(Cc2ccccc2)c2ccc(C(=O)NCc3ccc(OC(C)C)cc3)cc12	none
CNC[C@H](O)c1ccc(O)c(O)c1	NTMT1 inh 55.5µM! (no result: GALK inh, TSG101-PTAP inh, B2AR arrestin ag)
COc1ccc(C(=O)NCC(c2cccs2)S(=O)(=O)c2ccc(F)c(C)c2)cc1 (stereo unspecified)	GPR32 ag 66.1
COc1ccc(C(=O)Nc2ccc3nc4c(c(Nc5ccccc5OC)c3c2)CCCC4)c(OC)c1	none
CCOC(=O)c1c(C)[nH]c(C)c1S(=O)(=O)N1CCC(C(=O)NCc2ccc(N(C)C)cc2)CC1	none
CCCOC(=O)c1cccc(NC(=O)c2c(-c3ccccc3Cl)noc2C)c1	NTMT1 inh inconclusive
CCS(=O)(=O)N1CCc2cc(C(=O)N3CCN(c4cccc(C(F)(F)F)c4)CC3)ccc21	GPR32 ag 64.7
Cc1cccc(CNc2ncnc3ccc(-c4ccc5c(c4)OCCO5)cc23)c1	none (no result: GALK inh, TSG101-PTAP inh, B2AR arrestin ag, GPR32 ag, SKOV3 invasion)
Cc1ccc(NS(=O)(=O)c2ccc3c(c2)NC(=O)CCS3)c(Br)c1	GPR32 ag 119.9
Cc1cc(C)c2c(CC(=O)Nc3nnc(C(C)C)s3)coc2c1	GPR32 ag 65.2, SKOV3 invasion inconclusive
O=C(Nc1ccc(Cl)c(Cl)c1)N1CCC(c2ccccc2)C1 (stereo unspecified)	none
CCCCCn1c(=O)[nH]c2cc(C(=O)N3CCN(c4ccccc4)CC3)ccc2c1=O	NTMT1 inh inconclusive
Cc1ccc(OCC(=O)NCC(=O)OCc2cc(=O)n3nc(C)sc3n2)cc1	none
CC(C)N(Cc1ccccc1)C(=O)c1cc2ccc3cccnc3c2[nH]1	none
O=C(CNS(=O)(=O)c1cccs1)N1CCN(c2cccc(C(F)(F)F)c2)CC1	none
CCOc1ccccc1C(=O)Nc1cc2c(cc1N1CCCCC1)n(C)c(=O)n2C	GPR32 ag 70 (no result: NTMT1 inh)
COc1ccc(CCNC(=O)C(=O)NCC(c2cccs2)S(=O)(=O)c2ccc(F)cc2)cc1 (stereo unspecified)	GPR32 ag 85.1
CN[C@H]1CC[C@@H](c2ccc(Cl)c(Cl)c2)c2ccccc21	NTMT1 inh 28.2µM!, GPR32 ag 80.8! (no result: GALK inh, TSG101-PTAP inh, B2AR arrestin ag, SKOV3 invasion)
COc1ccc(C(=O)NCC(c2cccs2)S(=O)(=O)c2cccs2)cc1 (stereo unspecified)	GPR32 ag 83.0
Clc1cccc(-c2ccc3ncnc(NCc4cccs4)c3c2)c1	none (no result: GALK inh, TSG101-PTAP inh, B2AR arrestin ag, GPR32 ag, SKOV3 invasion)
O=C(O)[C@H](Cc1c[nH]c2ccccc12)N1C(=O)c2ccccc2C1=O	NTMT1 inh inconclusive (no result: GALK inh, TSG101-PTAP inh, B2AR arrestin ag, GPR32 ag)
CCC(C)/C=C(C)/C=C/C1=CC2=C(Cl)C(=O)C(C)(O)C(=O)C2(O)C(OC)O1 (stereo unspecified)	none (no result: GALK inh, TSG101-PTAP inh, B2AR arrestin ag, GPR32 ag, SKOV3 invasion)
O=C(CCCCCn1c(=O)[nH]c2ccccc2c1=O)N1CCN(c2cccc(C(F)(F)F)c2)CC1	none
COc1ccc(Cl)cc1C(=O)Nc1nnc2n1CCS2	none
CN(C)S(=O)(=O)c1ccc2c(c1)N(CC(=O)N1CCCCC1)CCS2	none
